Screens as filed in PubChem.
AmpC inh no detg = inhibitors of E. coli AmpC beta-lactamase without detergent; AmpC nitrocefin hydrolysis, absorbance 480 nm, 0.0001% Triton; Potency, µM (titrated, usually from 57.1 µM), for the others: at the top dose activity change, negative = inhibition, most hits filed as inhibitors; actives 0.52% (n = 330,000); AID 485341;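 also: plate controls were no compound for no effect and no enzyme for full effect; nearly all actives have a fitted effect of over 20% in size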
Target sequence (P00811 whole entry, looked up): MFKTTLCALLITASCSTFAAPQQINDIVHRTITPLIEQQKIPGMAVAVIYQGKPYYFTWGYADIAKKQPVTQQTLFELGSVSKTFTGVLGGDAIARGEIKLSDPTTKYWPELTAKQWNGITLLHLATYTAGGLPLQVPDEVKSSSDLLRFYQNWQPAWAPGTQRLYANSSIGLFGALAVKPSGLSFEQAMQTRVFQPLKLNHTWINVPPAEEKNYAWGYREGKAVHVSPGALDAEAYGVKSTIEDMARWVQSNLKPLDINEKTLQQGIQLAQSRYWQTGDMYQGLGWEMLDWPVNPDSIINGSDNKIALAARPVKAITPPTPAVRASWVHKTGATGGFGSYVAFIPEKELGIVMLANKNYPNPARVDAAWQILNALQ
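20 mM phosphate pH 7.0 + 0.01% (detergent screen) or 0.0001% Triton X-100; 5.3 nM AmpC reagent; cpd preinc 15 min RT; nitrocefin (800 uM stock) to start; A480 q20 s × 4 min; Activity was normalised to no-enzyme and no-compound control wells.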
AMA1 RON2 block = disrupts binding of P. falciparum AMA1 to RON2; AlphaScreen AMA1-biotinylated RON2 peptide binding; Potency, µM (titrated, usually from 58.2 µM), for the others: at the highest dose activity change, negative = inhibition, usual class: inhibitors; actives 0.2% (n = 360,000);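 also: 0% = vehicle wells and -100% = peptide control; nearly all actives have a fitted effect of over 45% in size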
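AMA1 (3D7) with his tag at 25 nM final met compounds first, then biotinylated RON2 peptide at 25 nM; detection used donor plus acceptor beads, 10 µg/mL apiece, read by AlphaScreen after 30 min at room temperature.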
RE007 growth inh = less growth of the S. pombe RE007 Vpr strain; S. pombe RE007 Vpr strain, BacTiter-Glo ATP luminescence, 24 h; Potency, µM (doses to about 92.2 µM), inactives show at the top dose activity change, negative = less growth, actives largely listed as inhibitors; actives 0.21% (n = 360,000); AID 651644; active = well fitted falling curve with a large enough effect; inconclusive = small, poorly fitted or top-dose-only effect; inactive = no such curve, though single readings can be large or run the other way; also: nearly all actives have a fitted effect of over 50% in size
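Fission yeast strain RE007, carrying one chromosomally integrated HIV-1 vpr copy, was seeded at OD 0.01 in PMG+AL medium with 23 nL pinned compound. After 24 h at 30 °C and 99% humidity, viability was read by BacTiter-Glo luminescence.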
AmpC inh detg = AmpC beta-lactamase inhibition with detergent present. P00811. AmpC hydrolysis of nitrocefin, absorbance 480 nm, 0.01% Triton. Potency, µM (titrated, usually from 114 µM), without a hit: at the top dose activity change, negative = inhibition, actives largely listed as inhibitors. actives 0.041% (n = 370,000). AID 485294;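 also: 0% = no-compound wells and -100% = no-enzyme wells; nearly all actives have a fitted effect of over 25% in size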
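AmpC (5.3 nM in the dispensed reagent) in 20 mM phosphate pH 7.0 with 0.01% (detergent screen) or 0.0001% Triton X-100 was preincubated with compounds for 15 min at room temperature. Nitrocefin was then added from an 800 uM solution, and hydrolysis was followed at 480 nm.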
The depositor's hits bear a star; ! = not confirmed by another sample; [ ] = dose if it differs, or a comment. Rows were chosen to be rich in hits. Some 0.79% of all compounds tested hit in one or more screens of this group. Unless noted, calls follow the shape of the dose curve; as a rule, active = well fitted curve in the direction sought with a large enough effect; inconclusive = small, poorly fitted or top-dose-only effect, or another doubt; inactive = no such curve, though single readings can be large; an effect the other way counts as inactive or inconclusive. Unless noted, % is scaled to controls: 0 for no effect and ±100 for the full control effect; potency is read from the fitted curve at half-maximal effect.

How did C=Cc1ccc(Cn2c(C(=O)O)c(CNCc3ccccc3)c3ccc(OC)cc32)cc1 do in these assays?
AmpC inh detg: -9.6%

Results for Cc1cc(C)nc(SC2CC(=O)N(c3ccc(Br)cc3)C2=O)n1 (configuration not stated) ?
AmpC inh no detg: 1.9%; AMA1 RON2 block: 4.4%; RE007 growth inh: 5.3%; AmpC inh detg: 5.9%

Results for CCOc1ccc2nc(N3CCCC(C(=O)NCCc4ccc(OCC)c(OCC)c4)C3)sc2c1 (configuration not stated) ?
AmpC inh detg: 21.3%

How did O=C(Nc1ccc(Cl)cc1C(F)(F)F)c1cc(S(=O)(=O)NCc2ccccc2)ccc1F do in these assays?
AmpC inh detg: 1.7%

How did CCSc1ccc2c(c1)N(CCCN1CCN(C)CC1)c1ccccc1S2 do in these assays?
AmpC inh no detg: 213.0%; AMA1 RON2 block: inconclusive; RE007 growth inh: -1.6%[18.4 µM]; AmpC inh detg: -10.6%

How did CCOc1ccc(N2C(=O)/C(=C/c3ccco3)C(=O)NC2=S)cc1 do in these assays?
AmpC inh no detg: 12.6µM*; AMA1 RON2 block: 3.98µM*; RE007 growth inh: 0.4%; AmpC inh detg: inconclusive

How did CCc1nc(SCC(=O)NCc2ccc(F)cc2)c2c(=O)n(C)c(=O)n(C)c2n1 do in these assays?
AmpC inh no detg: 2.51µM*; AMA1 RON2 block: -3.6%; RE007 growth inh: 8.6%; AmpC inh detg: inconclusive

What do the screens show for `CCOC(=O)c1ccc(N2C(=O)CC(Sc3nnc(C)s3)C2=O)cc1` (configuration not stated)?
AmpC inh no detg: -21.9%; AMA1 RON2 block: 4.0%; RE007 growth inh: 20µM*; AmpC inh detg: 0.1%

What do the screens show for `COc1cccc(C2CC(c3ccc(F)cc3)Nc3nc(N)nn32)c1` (configuration not stated)?
AmpC inh no detg: 39.8µM*; AMA1 RON2 block: -4.2%; RE007 growth inh: 5.1%; AmpC inh detg: -11.5%

What do the screens show for `CC1CCCCC1NC(=O)Cn1ncc2ccccc21` (configuration not stated)?
AmpC inh no detg: 3.16µM*; AMA1 RON2 block: 9.9%; RE007 growth inh: 7.0%; AmpC inh detg: inconclusive

How did CN1CCN(CCCN2c3ccccc3Sc3ccc(Cl)cc32)CC1 do in these assays?
AmpC inh no detg: 225.1%; AMA1 RON2 block: 15.8µM*!; RE007 growth inh: 4.3%; AmpC inh detg: -5.8%

Results for Cc1cccc(C)c1NC(=O)c1ccc([N+](=O)[O-])s1 ?
AmpC inh no detg: -5.0%; AMA1 RON2 block: 5.8%; RE007 growth inh: -7.0%; AmpC inh detg: 3.6%

Results for N#Cc1c(NC(=O)CSc2ncnc3sccc23)oc(-c2ccco2)c1-c1ccco1 ?
AmpC inh no detg: 1.78µM*; AMA1 RON2 block: 5.1%; RE007 growth inh: 18.1%; AmpC inh detg: -8.4%

Results for CCCSc1ncc(Cl)c(C(=O)Nc2c(C(=O)Nc3ccc(OC)cc3)oc3ccccc23)n1 ?
AmpC inh detg: 17.9%

What do the screens show for `Cc1ccc(NC(=O)CN(C)S(=O)(=O)c2cccc3nsnc23)cc1`?
AmpC inh no detg: 0.159µM*; AMA1 RON2 block: 5.6%; RE007 growth inh: -4.6%; AmpC inh detg: -1.1%

Results for O=C(CSc1ccc2ccccc2c1Br)Nc1cccc(S(=O)(=O)NC2=NCCCCC2)c1 ?
AmpC inh no detg: 7.08µM*; AMA1 RON2 block: -13.7%; RE007 growth inh: 0.6%; AmpC inh detg: -10.0%

Results for O=C(NCCCN1CCCC1=O)c1ccc2c(c1)NC(=O)c1ccccc1S2 ?
AmpC inh no detg: -4.0%; AMA1 RON2 block: -1.0%; RE007 growth inh: 8.3%; AmpC inh detg: inconclusive

How did N/C(=N\OC(=O)c1ccccc1Cl)c1cccnc1 do in these assays?
AmpC inh no detg: -6.2%; AMA1 RON2 block: 5.8%; RE007 growth inh: 20µM*; AmpC inh detg: -12.1%

Results for Cc1cc(=O)n(C(C)C(=O)N2CCCc3ccccc32)c2c1c(C)nn2-c1ccccc1 (configuration not stated) ?
AmpC inh detg: -8.9%

Results for CCOc1ccccc1NC(=O)C1CCCN1S(=O)(=O)c1ccc2nc(-c3ccccc3)[nH]c2c1 (configuration not stated) ?
AmpC inh detg: -2.8%

What do the screens show for `CCOc1ccccc1NC(=O)C1CCCN(S(=O)(=O)c2cccc3nsnc23)C1` (configuration not stated)?
AmpC inh no detg: 13.5%; AMA1 RON2 block: 7.6%; RE007 growth inh: 5.5%; AmpC inh detg: inconclusive

How did CC1C(C#N)=C(N)OC2=C1C(=O)CC(C)(C)C2 (configuration not stated) do in these assays?
AmpC inh no detg: -2.4%; AMA1 RON2 block: -3.6%; RE007 growth inh: 34.6%; AmpC inh detg: -2.8%

Results for O=C(Oc1c(Cl)cc(Cl)c2cccnc12)c1cccc([N+](=O)[O-])c1 ?
AmpC inh no detg: -16.8%; AMA1 RON2 block: 6.3%[2.32 µM]; RE007 growth inh: 8.91µM*; AmpC inh detg: 3.5%

Results for COc1ccc(CC(=O)Nc2ccc(S(=O)(=O)N(C)C3CCN(C)CC3)cc2)cc1 ?
AmpC inh no detg: -12.2%; AMA1 RON2 block: 3.0%; RE007 growth inh: -3.7%; AmpC inh detg: -8.6%

How did CC(C)c1ccc(N(C(=O)c2snc(C(N)=O)c2N)C(C(=O)NCC2CCCO2)c2ccc(N(C)C)cc2)cc1 (configuration not stated) do in these assays?
AmpC inh no detg: 123.6%; AMA1 RON2 block: 14.1µM*; RE007 growth inh: -8.3%; AmpC inh detg: 5.6%

What do the screens show for `COC(=O)c1ccccc1NC(=O)CSc1nc2sc3c(c2c(=O)[nH]1)CCCC3`?
AmpC inh detg: -0.1%

How did CCCOc1ccc(CNC(=O)Cn2c(=O)oc3ccccc32)cc1 do in these assays?
AmpC inh no detg: 7.94µM*; AMA1 RON2 block: -4.8%; RE007 growth inh: -8.5%; AmpC inh detg: 15.1%

How did CC1CCC(NC(=O)Cn2ncc3ccccc32)CC1 (configuration not stated) do in these assays?
AmpC inh no detg: 2.51µM*; AMA1 RON2 block: -4.1%; RE007 growth inh: -0.4%; AmpC inh detg: inconclusive

Results for CCN(CC)CCCn1c(=S)[nH]c2ccc(Cl)cc2c1=O ?
AmpC inh no detg: 0.282µM*; AMA1 RON2 block: 2.9%; RE007 growth inh: -10.0%; AmpC inh detg: 0.9%

How did CCN(CC)c1ccc(/C=C/c2cccc[n+]2C)c(OC)c1 do in these assays?
AmpC inh no detg: 19.5%; AMA1 RON2 block: -4.2%; RE007 growth inh: -28.2%; AmpC inh detg: inconclusive

Results for CCCCC(=O)Nc1cc(-c2cn3cccnc3n2)ccc1C ?
AmpC inh detg: 1.2%

Results for CCc1cc2c(=O)[nH]c(N3CCCC3)nc2s1 ?
AmpC inh no detg: -16.5%; AMA1 RON2 block: 9.0%; RE007 growth inh: 5.6%; AmpC inh detg: -15.6%

How did CCCCCCN1CCN(c2ccc(Cl)cc2)CC1 do in these assays?
AmpC inh no detg: -39.4%; AMA1 RON2 block: 35.5µM*; RE007 growth inh: -12.0%; AmpC inh detg: inconclusive

How did CCOC(=O)C1CCCN(C2CC(=O)N(c3ccc(N4C(=O)CC(N5CCCC(C(=O)OCC)C5)C4=O)cc3)C2=O)C1 (configuration not stated) do in these assays?
AmpC inh no detg: -6.4%[2.29 µM]; AMA1 RON2 block: -1.9%; RE007 growth inh: 1.1%; AmpC inh detg: 2.7%

What do the screens show for `CC(=O)NN1C(=O)/C(=C/c2ccc(Br)o2)SC1=S`?
AmpC inh no detg: -16.9%; AMA1 RON2 block: 31.6µM*; RE007 growth inh: 0.3%; AmpC inh detg: -13.8%

What do the screens show for `O=C(O)/C=C/C(=O)Nc1ccc(C2(c3ccc(NC(=O)/C=C/C(=O)O)cc3)c3ccccc3-c3ccccc32)cc1`?
AmpC inh no detg: 12.6µM*; AMA1 RON2 block: -18.0%; RE007 growth inh: -13.1%; AmpC inh detg: -9.0%
